# From PubChem BioAssay AID1159602 (The Scripps Research Institute Molecular Screening Center, 2016)
# In all, about 22,000 compounds went through this assay and about 220 (1%) were called active. This excerpt belongs to a sample that is enriched for actives. A number with no mark means an inactive call. Cut-off read from the data, not from the text of the source: active = inhibition above about 35%; inactive = the rest.
# Target: Mitogen-activated protein kinase kinase kinase 5 (Homo sapiens) (UniProt Q99683)
# Sequence (Q99683 whole entry, looked up): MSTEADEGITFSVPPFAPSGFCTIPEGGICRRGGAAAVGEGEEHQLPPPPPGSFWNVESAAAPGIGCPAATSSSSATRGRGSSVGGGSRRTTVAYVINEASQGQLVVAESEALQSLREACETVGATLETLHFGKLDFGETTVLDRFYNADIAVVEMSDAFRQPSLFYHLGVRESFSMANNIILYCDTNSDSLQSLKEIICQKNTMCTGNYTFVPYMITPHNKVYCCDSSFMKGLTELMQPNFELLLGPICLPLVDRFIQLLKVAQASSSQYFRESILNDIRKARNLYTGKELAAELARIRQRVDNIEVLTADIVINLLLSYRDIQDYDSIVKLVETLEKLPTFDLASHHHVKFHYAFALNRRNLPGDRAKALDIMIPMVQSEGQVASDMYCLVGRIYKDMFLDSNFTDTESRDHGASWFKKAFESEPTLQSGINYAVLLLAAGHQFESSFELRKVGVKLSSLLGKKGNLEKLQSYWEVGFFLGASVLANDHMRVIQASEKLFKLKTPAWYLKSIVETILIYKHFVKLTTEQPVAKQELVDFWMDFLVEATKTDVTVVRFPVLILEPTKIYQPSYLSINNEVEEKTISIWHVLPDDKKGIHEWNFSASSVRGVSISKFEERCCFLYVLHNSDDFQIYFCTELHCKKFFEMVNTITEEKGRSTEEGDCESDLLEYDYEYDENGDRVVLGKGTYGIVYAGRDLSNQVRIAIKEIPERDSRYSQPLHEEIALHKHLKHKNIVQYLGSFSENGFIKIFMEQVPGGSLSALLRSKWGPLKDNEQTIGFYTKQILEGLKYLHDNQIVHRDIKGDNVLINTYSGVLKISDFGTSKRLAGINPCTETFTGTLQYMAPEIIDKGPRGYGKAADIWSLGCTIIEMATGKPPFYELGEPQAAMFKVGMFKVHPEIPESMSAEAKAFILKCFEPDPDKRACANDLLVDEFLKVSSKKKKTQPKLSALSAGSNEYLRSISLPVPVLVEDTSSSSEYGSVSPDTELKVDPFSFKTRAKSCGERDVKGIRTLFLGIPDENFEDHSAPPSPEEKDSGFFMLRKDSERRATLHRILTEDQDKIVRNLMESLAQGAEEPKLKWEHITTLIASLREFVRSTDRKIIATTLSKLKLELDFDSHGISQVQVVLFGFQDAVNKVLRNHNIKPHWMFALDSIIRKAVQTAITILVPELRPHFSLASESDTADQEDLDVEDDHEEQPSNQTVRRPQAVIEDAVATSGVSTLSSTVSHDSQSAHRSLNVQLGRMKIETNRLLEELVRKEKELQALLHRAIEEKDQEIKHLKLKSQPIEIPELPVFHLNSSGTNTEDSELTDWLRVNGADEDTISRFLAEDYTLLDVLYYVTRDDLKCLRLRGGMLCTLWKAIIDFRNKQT
# Assay: blockers of MAP3K5 kinase activity – biochemical, AlphaScreen, primary screen (AID 1159602);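 note: 0% = median of compound wells and 100% = no enzyme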
# Details: AlphaScreen MKK6 phosphorylation by ASK1, luminescence; at 7.44 µM; stronger effect = higher value
row,Structure (SMILES),inhibition
1,CC(=O)c1cccc(-c2ccc(C(=O)Nc3ccccc3)s2)c1,-3.18%
2,COc1ccc(-c2cccc(C(=O)Nc3ccccc3)n2)cn1,-3.52%
3,NS(=O)(=O)c1ccc(Nc2nccc(-c3cccc(Cl)c3)n2)cc1,-4.08%
4,O=C1CCCN1CCn1cnc2c(NCc3cccc(C(F)(F)F)c3)nc(N3CCN(Cc4ccc5c(c4)OCO5)CC3)nc21,15.8%
5,c1ccc(OCCNc2cc(NCc3ccc4c(c3)OCO4)ncn2)cc1,11.6%
6,COc1ccc(CCNc2cc(C)nc(NCc3ccc4c(c3)OCO4)n2)cc1,15.4%
7,Nc1cccc(-c2cc(Nc3ccccc3)ncn2)c1,4.09%
8,Cc1cnc(Nc2ccc(N3CCOCC3)cc2)nc1NCc1cccc(C(F)(F)F)c1,41.4% (active)
9,FC(F)(F)c1cccc(CNc2nc(N3CCOCC3)nc3c2ncn3-c2ccsc2)c1,8.31%
10,CC(=O)Nc1ccc(NC(=O)c2csc(N3CCC(N4CCOCC4)CC3)n2)cc1,14.1%
11,COc1ccc(CCNC(=O)c2ccnc(-c3ccc(C(=O)NC4CC4)cc3)c2)cc1,-2.59%
12,O=C(NCCN1CCOCC1)c1csc(N2CCC(N3CCOCC3)CC2)n1,-5.25%
13,CCN(CC)CCNC(=O)c1ccc(Nc2cc(Nc3ccccc3C(=O)NC)c(C(F)(F)F)cn2)c(C)c1,-5.11%
14,CC(=O)Nc1ccc(Nc2cc(C)nc(NCc3ccc4c(c3)OCO4)n2)cc1,5.86%
15,COc1cc(Nc2nc(NCc3cccc(C(F)(F)F)c3)c3ncn(-c4ccsc4)c3n2)cc(OC)c1OC,15.7%
16,O=C1CCCN1CCn1cnc2c(Nc3ccc(N4CCOCC4)cc3)nc(Nc3ccccc3)nc21,13.9%
17,Nc1nc(Nc2ccc(-n3ccnc3)cc2)cc(NC2CCN(Cc3ccccc3)CC2)n1,18.2%
18,Cn1nccc1-c1cc(F)cc(-c2ccnc(Nc3ccc(-n4cnc(N5CCOCC5)n4)cc3)n2)c1,21.1%
19,CCCNc1nc(-c2cccc(C(C)=O)c2)ncc1C,-6.63%

row,Structure (SMILES),inhibition
1,Cc1cc(NCCO)nc(Nc2nccc3ccccc23)n1,-10.4%
2,NC(=O)c1cccc(N2CCCC2CO)n1 (stereo unspecified),1.37%
3,O=C(NCCCN1CCCC1=O)C1CCN(c2ccc(Cl)nn2)CC1,-13.9%
4,CC(C)n1cnc2c(Nc3ccc(N4CCOCC4)cc3)nc(Nc3ccncc3)nc21,4.78%
5,CN1CCN(c2ccc(-c3cc(Nc4ccc(N5CCOCC5)cc4)nc(N)n3)cc2)CC1,17.6%
6,c1ccc(OCCNc2nc(N3CCC(N4CCOCC4)CC3)nc3c2ncn3-c2ccccc2)cc1,8.08%
7,CC(C)(C)OC(=O)N1CCC(CC(=O)Nc2ccnn2-c2cccc(C(=O)Nc3ccc(N4CCOCC4)cc3)c2)CC1,7.81%
8,c1ccc(CN2CCC(Nc3nc(NCc4ccc5c(c4)OCO5)nc4c3ncn4C3CCCCC3)CC2)cc1,24.9%
9,c1nc(Nc2ccc(N3CCOCC3)cc2)cc(N2CCOCC2)n1,3.52%
10,c1ccc(Oc2ccc(Nc3nc(Nc4ccccn4)nc4c3ncn4-c3ccsc3)cc2)cc1,2.93%
11,c1ccc(-c2ncn[nH]2)c(Nc2ccnc(Nc3ccc(N4CCOCC4)cc3)c2)c1,37% (active)
12,NC(=O)c1ccc(-c2ncc(C(=O)NCCOc3ccccc3)s2)cc1,-1.66%
13,Nc1nc(NCCO)cc(N2CCOCC2)n1,-6.61%
14,COc1nc(N)nc(-c2csc3ccccc23)n1,2.99%
15,CC(=O)Nc1ccc(NC(=O)c2csc(-c3c(C)nn(C)c3C)n2)cc1,11%
16,COc1nc(Nc2ccccc2)nc(-c2csc3ccccc23)n1,-2.87%
17,c1ccc(CCCNc2nccc(Nc3ccncn3)n2)cc1,12.3%
18,NC(=O)c1ccc(-c2nc(Nc3ccc(N4CCOCC4)cc3)c3ncn(-c4ccccc4)c3n2)cc1,4.79%
19,CNC(=O)c1cc(F)ccc1Nc1cc(Nc2ccc3nc[nH]c3c2)ncc1C(F)(F)F,-2.41%

row,Structure (SMILES),inhibition
1,Cn1c(Nc2nc(NCCN3CCOCC3)c3ncn(-c4ccccc4)c3n2)nc2ccccc21,-13.6%
2,CCCNc1nc(-c2ccc(C(=O)N3CCN(C)CC3)cc2)nc2c1ncn2C(C)C,-4.93%
3,c1ccc(OCCNc2cc(-c3ccccc3)ncn2)cc1,-16.6%
4,CCN(CC)C(=O)C1CCCN(c2nccc(NCc3nc4ccccc4[nH]3)n2)C1 (stereo unspecified),4.76%
5,Cc1cc(NC2CC2)nc(NCCCN2CCCC2=O)n1,7.09%
6,c1ccc(Nc2nccc(Nc3ccc(N4CCOCC4)cc3)n2)cc1,25.1%
7,COc1ccc(-c2cnc3ccc4ccccc4c3c2)cc1,-3.77%
8,COc1cc(Nc2nc(N3CCc4ccccc4C3)nc3c2ncn3-c2ccsc2)cc(OC)c1OC,6.46%
9,CN(C)CCCNC(=O)c1ccc2c(c1)CC(c1nc3ccc(-c4ccnc(N)n4)cc3[nH]1)CO2 (stereo unspecified),12.4%
10,O=C(Cc1cn(-c2ccc(N3CCC(N4CCOCC4)CC3)nn2)c2ccccc12)NCCCN1CCCC1=O,-20.2%
11,Cc1noc(C)c1-c1nc(NC2CC2)c2ncn(-c3ccsc3)c2n1,-7.13%
12,CC(=O)Nc1ccc(Nc2nc(Nc3ccc(-n4ccnc4)cc3)nc3c2ncn3-c2ccsc2)cc1,4.85%
13,FC(F)(F)c1cccc(CNc2ncnc3nc(N4CCOCC4)[nH]c23)c1,-25.3%
14,c1cc(-c2cncc(N3CCOCC3)c2)nc(Nc2ccc3c(c2)OCO3)n1,-4.36%
15,CC(C)n1cnc2c(NC3CCN(Cc4ccccc4)CC3)nc(-c3ccc(N4CCOCC4)nc3)nc21,11%
16,O=C(NCc1ccccc1)c1cnc(NCc2ccc3c(c2)OCO3)s1,-19.1%
17,FC(F)(F)c1cnc(Nc2ccc(N3CCOCC3)cc2)cc1-n1ncc2ccccc21,-0.62%
18,CCN(CC)c1nc(Nc2cc(OC)c(OC)c(OC)c2)nc(Nc2nc3ccccc3n2C)n1,3.84%
